Measured values: PubChem BioAssay (Tox21)
Several values for one entry are separate records, joined by “and”; a condition that tells them apart may be missing. Identical values can stand only once. Records with an inconclusive call do not appear. Entries that show only a call come without a potency. Where a structure was tested more than once in an assay, its records may differ in their call. Activity calls are given as the source filed them. Unless noted, the call rests on the fitted dose curve; in most records, active means well fitted curve in the direction sought with a large enough effect in the repeat runs; inconclusive means weak or mixed curves; inactive means no such curve, though single readings can be large; an effect the other way counts as inactive or inconclusive.

Legend:
[1] = qHTS assay to identify small molecule agonists of the hypoxia (HIF-1) signaling pathway - cell viability counter screen (AID 1224844; calls by dose curve; further: nearly all actives have a fitted effect of over 50% in size)
In short: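 Cytotoxicity measured by CellTiter-Glo ATP luminescence in the wells also read for beta-lactamase signal. Cells were HRE-bla ME-180 (2,000/well, 0.5% dialyzed FBS), exposed to compounds for 17 h at 37C.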

[2] = qHTS assay to identify small molecule agonists of H2AX (AID 1224845; active means well fitted activation curve with a large enough effect in the signal ratio in the repeat runs, not every such curve was filed as active; the % refers to the signal ratio)
In short: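 Wild-type CHO-K1 cells, plated overnight, exposed 3hr at 37C to 15 concentrations (0.76% DMSO final). Lysed, then HTRF anti-pH2AX (S139) cryptate and anti-H2AX-d2 antibodies, 24 hr room temperature; 665/620 nm emission read.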

[3] = qHTS assay to identify small molecule agonists of the hypoxia (HIF-1) signaling pathway (AID 1224846; active means well fitted activation curve with a large enough effect in the signal ratio in the repeat runs, not every such curve was filed as active; the % refers to the signal ratio)
In short: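 Compounds added to ME-180 cells carrying hypoxia-response-element beta-lactamase reporter (0.5% dialyzed FBS, 5 h preplating), 17 h at 37C; agonist activity detected by CCF4-AM B/G FRET read-out.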

[4] = qHTS assay to identify small molecule agonists of H2AX - cell viability counter screen (AID 1224847; calls by dose curve; further: top concentration of the series differs between compounds; nearly all actives have a fitted effect of over 30% in size)
In short: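 Compounds tested at 15 concentrations were incubated 3 hr at 37C with wild-type CHO-K1 cells; cellular ATP-based luminescence (CellTiter-Glo) indicated viability.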

[5] = qHTS RealTime-Glo MT Cell Viability Assay in HepG2 cells - 24 hour (AID 1224867); further: nearly all actives have a fitted effect of over 50% in size
In short: (§1)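 Real-time, nonlytic viability: 600 HepG2 cells/well mixed with NanoLuc enzyme plus prosubstrate; 5 h settle, compound (DMSO) added by pintool; luminescence monitored over 40 h at 37 C.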

[6] = qHTS RealTime-Glo MT Cell Viability Assay in HEK293 cells - 32 hour (AID 1224868); further: nearly all actives have a fitted effect of over 50% in size; further: potency means the concentration at half of the fitted maximal effect
In short: (§2)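 Cells + reagent dispensed (600 cells/well, HEK293) → 5 h at 37 C/5% CO2 → 23 nL compound in DMSO pinned → 40 h at 37 C → luminescence read at 0, 8, 16, 24, 32, 40 h.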

[7] = A CellTox Green Cytotoxicity Assay to monitor cytotoxicity in HEK293 cells - 0 hour (AID 1224869); further: nearly all actives have a fitted effect of over 50% in size; further: potency means the concentration at half of the fitted maximal effect
In short: (§3)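 Fluorescence from a DNA-binding dye excluded by viable cells was measured repeatedly in the same HEK293 wells (600 cells/well) during continuous compound exposure at 37 C. Each assay gives one read point: 0, 8, 16, 24, 32 or 40 h.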

[8] = qHTS RealTime-Glo MT Cell Viability Assay in HepG2 cells - 40 hour (AID 1224870); further: nearly all actives have a fitted effect of over 50% in size
In short: (§4)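 HepG2 cells (600/well) mixed with RealTime-Glo MT reagent, settled 5 h at 37 C/5% CO2 before compound addition. Nonlytic NanoLuc luminescence from viable-cell prosubstrate reduction read repeatedly during 40 h treatment at 37 C.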

[9] = A CellTox Green Cytotoxicity Assay to monitor cytotoxicity in HEK293 cells - 40 hour (AID 1224871); further: nearly all actives have a fitted effect of over 45% in size; further: potency means the concentration at half of the fitted maximal effect
In short: as §3

[10] = qHTS RealTime-Glo MT Cell Viability Assay in HEK293 cells - 16 hour (AID 1224872); further: nearly all actives have a fitted effect of over 50% in size; further: potency means the concentration at half of the fitted maximal effect
In short: as §2

[11] = qHTS RealTime-Glo MT Cell Viability Assay in HEK293 cells - 40 hour (AID 1224874); conditions: RealTime-Glo luminescence; max response: stronger effect = lower value; further: nearly all actives have a fitted effect of over 50% in size; further: potency means the concentration at half of the fitted maximal effect
In short: (§5)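 Luminescence, which tracks viable cell number through reduction of the prosubstrate to a NanoLuc substrate, was read over continuous 37 C culture. Cells (600/well) were premixed with reagent and rested 5 h before 23 nL of compound in DMSO was pinned.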

[12] = A CellTox Green Cytotoxicity Assay to monitor cytotoxicity in HEK293 cells - 24 hour (AID 1224875); further: nearly all actives have a fitted effect of over 45% in size
In short: as §3

[13] = A CellTox Green Cytotoxicity Assay to monitor cytotoxicity in HepG2 cells - 16 hour (AID 1224876); further: nearly all actives have a fitted effect of over 45% in size; further: potency means the concentration at half of the fitted maximal effect
In short: (§6)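 Real-time cytotoxicity: fluorescence of a cell-impermeant cyanine dye binding DNA of dead HepG2 cells, measured repeatedly (0–40 h) during compound exposure at 37 C. Cells seeded 600/well with reagent, dosed after 5 h.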

[14] = qHTS RealTime-Glo MT Cell Viability Assay in HepG2 cells - 32 hour (AID 1224877); further: nearly all actives have a fitted effect of over 55% in size
In short: as §1

[15] = A CellTox Green Cytotoxicity Assay to monitor cytotoxicity in HepG2 cells - 24 hour (AID 1224878); further: nearly all actives have a fitted effect of over 45% in size
In short: as §6

[16] = A CellTox Green Cytotoxicity Assay to monitor cytotoxicity in HepG2 cells - 40 hour (AID 1224879); further: nearly all actives have a fitted effect of over 40% in size; further: potency means the concentration at half of the fitted maximal effect
In short: as §6

[17] = qHTS RealTime-Glo MT Cell Viability Assay in HEK293 cells - 0 hour (AID 1224880); further: nearly all actives have a fitted effect of over 45% in size; further: potency means the concentration at half of the fitted maximal effect
In short: as §5

[18] = qHTS assay to identify small molecule antagonists of the estrogen related receptor (ERR) signaling pathway from Tox21 library (AID 1224848); further: nearly all actives have a fitted effect of over 50% in size; further: potency means the concentration at half of the fitted maximal effect
In short: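 Compounds dissolved in DMSO are pin-transferred onto ERR reporter cells (2,000 per well) that have settled for 6 h at 37 C. Plates then incubate 18 h at 37 C before ONE-Glo luciferase reagent and a luminescence read 30 min later.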

[19] = qHTS assay to identify small molecule agonists of the estrogen related receptor (ERR) signaling pathway from Tox21 library (AID 1224849; calls by dose curve; further: nearly all actives have a fitted effect of over 15% in size); conditions: ERR reporter cell line, ONE-Glo luciferase, 18 h
In short: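 Luminescent agonist read-out (One-Glo, 30-minute room-temperature incubation) following 18-hour compound treatment at 37 C of the ERR cell line, which had been plated 6 hours before dosing.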

[20] = qHTS RealTime-Glo MT Cell Viability Assay in HepG2 cells - 8 hour (AID 1224873); further: nearly all actives have a fitted effect of over 55% in size
In short: as §4

CCCOCCO
Potency [1]: inactive | Potency [2]: inactive | outcome [3]: inactive | Potency [4]: inactive | Potency [5]: inactive | Potency [6]: inactive | Potency [7]: inactive | Potency [8]: inactive | Potency [9]: inactive | Potency [10]: inactive | max response [11]: 2.92% (inactive) and 1.86% (inactive) | Potency [12]: inactive | Potency [13]: inactive | Potency [14]: inactive | Potency [15]: inactive | Potency [16]: inactive | Potency [17]: inactive

OCCNCCO
Potency [1]: inactive | Potency [2]: inactive | outcome [3]: inactive | Potency [4]: inactive | Potency [18]: inactive | activity change, positive = activation ([19]; at 92.4 µM (top of the series)): -2.22% (inactive) and 4.53% (inactive) | Potency [5]: inactive | Potency [6]: inactive | Potency [7]: inactive | Potency [8]: inactive | Potency [9]: inactive | Potency [10]: inactive | max response [11]: 4.46% (inactive) and 5.31% (inactive) | Potency [12]: inactive | Potency [13]: inactive | Potency [14]: inactive | Potency [15]: inactive | Potency [16]: inactive

Brc1nc2ccccc2s1
Potency [1]: inactive | Potency [2]: inactive | outcome [3]: inactive | Potency [4]: inactive | Potency [5]: inactive | Potency [7]: inactive | Potency [8]: inactive | Potency [9]: inactive | Potency [10]: inactive | Potency [20]: inactive | max response [11]: 0.941% (inactive) and 3.88% (inactive) | Potency [12]: inactive | Potency [13]: inactive | Potency [14]: inactive | Potency [15]: inactive | Potency [16]: inactive

CC(=O)OC(C)C
Potency [1]: inactive | Potency [2]: inactive | outcome [3]: inactive | Potency [4]: inactive | Potency [5]: inactive | Potency [7]: inactive | Potency [8]: inactive | Potency [9]: inactive | Potency [10]: inactive | max response [11]: -9.76% (inactive) and -7.44% (inactive) | Potency [12]: inactive | Potency [13]: inactive | Potency [14]: inactive | Potency [15]: inactive | Potency [16]: inactive | Potency [17]: inactive

Oc1ccc(C(c2ccc(O)cc2)C(Cl)(Cl)Cl)cc1
Potency [1]: inactive | Potency [2]: inactive | outcome [3]: inactive | Potency [5]: inactive | Potency [7]: inactive | Potency [8]: inactive | Potency [9]: inactive | Potency [20]: inactive | Potency [11]: 34.5 µM (active) | Potency [12]: inactive | Potency [13]: inactive | Potency [14]: inactive | Potency [16]: inactive

O=C(O)c1ccc(O)cc1
Potency [1]: inactive | Potency [2]: inactive | Potency [4]: inactive | Potency [18]: inactive | activity change, positive = activation ([19]; at 92.4 µM (top of the series)): 9.49% (inactive) | Potency [5]: inactive | Potency [7]: inactive | Potency [8]: inactive | Potency [9]: inactive | Potency [10]: inactive | Potency [20]: inactive | max response [11]: -0.345% (inactive) and 9.29% (inactive) | Potency [12]: inactive | Potency [13]: inactive | Potency [14]: inactive | Potency [15]: inactive | Potency [16]: inactive | Potency [17]: inactive

CCOC(=O)C(C)Oc1ccc(Oc2cnc3cc(Cl)ccc3n2)cc1 (stereo unspecified)
Potency [1]: inactive | Potency [2]: inactive | outcome [3]: inactive | Potency [5]: inactive | Potency [7]: inactive | Potency [8]: inactive | Potency [9]: inactive and 1.29 µM (active) | Potency [10]: 20 µM (active) and 20.5 µM (active) | Potency [11]: 44.7 µM (active) | max response [11]: -24.7% (inactive) | Potency [12]: inactive | Potency [13]: inactive | Potency [14]: inactive | Potency [16]: inactive | Potency [17]: inactive

CC(=O)O[C@]1(C(C)=O)CC[C@H]2[C@@H]3C=C(C)C4=CC(=O)CC[C@]4(C)[C@H]3CC[C@@]21C
Potency [1]: inactive | Potency [2]: inactive | Potency [4]: inactive | Potency [18]: 21.7 µM (active) and 26.6 µM (active) | activity change, positive = activation ([19]; at 42.5 µM (top of the series)): -37.5% (inactive) | activity change, positive = activation ([19]; at 92.4 µM (top of the series)): -63.2% (inactive) | Potency [5]: inactive | Potency [6]: 17.4 µM (active) | Potency [7]: inactive | Potency [8]: inactive | Potency [9]: inactive | Potency [20]: inactive | Potency [11]: 19.5 µM (active) and 10.7 µM (active) | Potency [12]: inactive | Potency [13]: inactive | Potency [14]: inactive | Potency [16]: inactive | Potency [17]: 5.49 µM (active) and 2.68 µM (active)

CC(C)[C@@H]1CC[C@@H](C)CC1=O
Potency [1]: inactive | Potency [2]: inactive | outcome [3]: inactive | Potency [4]: inactive | Potency [5]: inactive | Potency [7]: inactive | Potency [8]: inactive | Potency [9]: inactive | Potency [10]: inactive | Potency [20]: inactive | max response [11]: -0.963% (inactive) and 5.54% (inactive) | Potency [12]: inactive | Potency [13]: inactive | Potency [14]: inactive | Potency [15]: inactive | Potency [16]: inactive

COc1cc([C@H]2Oc3cc([C@H]4Oc5cc(O)cc(O)c5C(=O)[C@@H]4O)ccc3O[C@@H]2CO)ccc1O
Potency [1]: inactive | Potency [2]: inactive | Potency [4]: inactive | Potency [18]: inactive | activity change, positive = activation ([19]; at 42.5 µM (top of the series)): 4.78% (inactive) | activity change, positive = activation ([19]; at 92.4 µM (top of the series)): -26.2% (inactive) | Potency [5]: inactive | Potency [6]: inactive | Potency [7]: inactive and 15.1 µM (active) | Potency [8]: inactive | Potency [9]: inactive and 16.9 µM (active) | Potency [10]: inactive | max response [11]: -16.5% (inactive) | Potency [13]: inactive and 21.3 µM (active) | Potency [14]: inactive | Potency [16]: inactive and 21.3 µM (active) | Potency [17]: inactive

CN(C)/N=N/c1nc[nH]c1C(N)=O
Potency [1]: inactive | Potency [2]: inactive | Potency [4]: inactive | Potency [18]: 69.6 µM (active) | activity change, positive = activation ([19]; at 42.5 µM (top of the series)): -23.2% (inactive) | activity change, positive = activation ([19]; at 92.4 µM (top of the series)): -35.6% (inactive) | Potency [5]: inactive | Potency [6]: inactive | Potency [7]: inactive | Potency [8]: inactive | Potency [9]: inactive | Potency [10]: inactive | Potency [20]: inactive | max response [11]: -18.2% (inactive) and -3.15% (inactive) | Potency [12]: inactive | Potency [13]: inactive | Potency [14]: inactive | Potency [15]: inactive | Potency [16]: inactive | Potency [17]: inactive

C=CC(=O)OCCCC
Potency [1]: inactive | Potency [2]: inactive | Potency [4]: inactive | Potency [18]: inactive | activity change, positive = activation ([19]; at 92.4 µM (top of the series)): 7.41% (inactive) and 1.06% (inactive) | Potency [5]: inactive | Potency [6]: inactive | Potency [7]: inactive | Potency [8]: inactive | Potency [9]: inactive | Potency [10]: inactive | max response [11]: 6.68% (inactive) and 3.94% (inactive) | Potency [12]: inactive | Potency [13]: inactive | Potency [14]: inactive | Potency [15]: inactive | Potency [16]: inactive | Potency [17]: inactive

C=C1C[C@H]2[C@@H]3C=C(C)C4=CC(=O)CC[C@]4(C)[C@H]3CC[C@]2(C)[C@@]1(OC(C)=O)C(C)=O
Potency [1]: inactive | Potency [2]: inactive | Potency [4]: inactive | Potency [18]: 24.8 µM (active) and 21.1 µM (active) | activity change, positive = activation ([19]; at 42.5 µM (top of the series)): -56.4% (inactive) and -29.1% (inactive) | Potency [5]: inactive | Potency [7]: inactive | Potency [8]: inactive | Potency [9]: inactive | Potency [20]: inactive | Potency [12]: inactive | Potency [13]: inactive | Potency [14]: inactive | Potency [16]: inactive
